Source: PubChem
Shown are actives, neighbours in structure and some others; about 4% of the full set was active somewhere.
Mtb UGM inh = Mtb UDP-galactopyranose mutase inhibition. inhibition, % at 10 µM. purified UGM, fluorescence polarization probe displacement. hit rate 0.06% among 320,000; in the data active means inhibition above about 10%, passing the limit was not always enough
Target sequence (P9WIQ1 whole entry, looked up): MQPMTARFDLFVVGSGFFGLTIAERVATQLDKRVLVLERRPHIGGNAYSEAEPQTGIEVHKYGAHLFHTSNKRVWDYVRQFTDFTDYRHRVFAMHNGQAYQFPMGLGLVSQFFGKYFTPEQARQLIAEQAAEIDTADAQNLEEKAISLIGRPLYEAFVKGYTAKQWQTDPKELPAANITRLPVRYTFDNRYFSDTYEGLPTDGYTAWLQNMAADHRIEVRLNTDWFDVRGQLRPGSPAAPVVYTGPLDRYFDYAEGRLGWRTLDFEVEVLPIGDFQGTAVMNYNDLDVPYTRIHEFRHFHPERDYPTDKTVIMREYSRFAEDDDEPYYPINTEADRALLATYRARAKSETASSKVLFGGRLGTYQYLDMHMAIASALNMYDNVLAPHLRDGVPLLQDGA
Mtb betalactam = beta-lactam sensitization of Mtb H37Rv; inhibition, % at 25 µM; M. tuberculosis H37Rv growth with meropenem, percent inhibition; hit rate 0.27% among 330,000; call rule not given here;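 further: growth measured after seven days incubation then overnight dye step; 0% = bacteria only wells and 100% = bacteria with antibiotic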
GDH-TPI inh = counter-screen for M. tuberculosis FBA inhibitors: GDH-TPI coupled enzymes; GDH-TPI coupled enzyme counterscreen, NADH absorbance; AID 588335; inhibition, % at 4.8 µM; hit rate 1.2% among 360,000; in the data active means inhibition above about 30%;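 further: 0% = DMSO wells and 100% = wells lacking the enzyme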
RecA intein inh = blocks M. tuberculosis RecA intein splicing; inhibition, % (concentration not given with the values); cell-free RecA intein splicing, fluorescence; hit rate 0.75% among 290,000; in the data active means inhibition above about 30%;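 further: 0% = vehicle wells and 100% = reference inhibitor control wells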
FBA Mtb inh = inhibits M. tuberculosis FBA enzyme | P9WQA3 | purified M. tuberculosis FBA, fluorescence read-out | inhibition, % at 1 µM | hit rate 2.3% among 360,000 | AID 588726; in the data active means inhibition above about 27%;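 further: 0% = vehicle and 100% = reference inhibitor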
Rv3671c inh = inhibitors of M. tuberculosis serine protease Rv3671c; inhibition, % at 5.96 µM; P9WHR9; hit rate 0.048% among 320,000; in the data active means inhibition above about 38%;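 further: extracellular domain of Rv3671c used as enzyme; 0% = enzyme with DMSO and 100% = no enzyme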
* = called active by the depositor.

For COc1ccc(Cl)cc1-n1c(=S)sc2c(=O)[nH]c(SCC(=O)NCC3CCCO3)nc21 (stereo not drawn) the results were Mtb UGM inh 1, Mtb betalactam -5, GDH-TPI inh 38*, FBA Mtb inh 0 and Rv3671c inh -8.
`CCOc1ccccc1NC(=O)CNS(=O)(=O)c1ccc2nc(C)sc2c1` gave Mtb UGM inh 2, Mtb betalactam 5, GDH-TPI inh -9, RecA intein inh -3, FBA Mtb inh -5 and Rv3671c inh 4.
Screening O=C(COC(=O)CCN1C(=O)c2cccc([N+](=O)[O-])c2C1=O)NC1CCS(=O)(=O)C1 (stereo not drawn) returned Mtb betalactam 3, GDH-TPI inh -4, RecA intein inh -4, FBA Mtb inh 2 and Rv3671c inh 1.
Screening CN1/C(=C\C(=O)COC(=O)Cn2nnc(-c3ccccc3)n2)C(C)(C)c2ccccc21 returned Mtb UGM inh 3, Mtb betalactam -2, GDH-TPI inh 34*, RecA intein inh 6, FBA Mtb inh 1 and Rv3671c inh -46.
C[C@@H]1CN([C@@H](C)CO)C(=O)c2cc(Br)cnc2O[C@H]1CN(C)C(=O)NC1CCCC1 was read as GDH-TPI inh 0 and FBA Mtb inh -2.
Screening Cc1cc(C)cc(C(=O)NC(CC(N)=O)c2ccc(N3CCCCCC3)c([N+](=O)[O-])c2)c1 (stereo not drawn) returned Mtb UGM inh 0, Mtb betalactam -15, GDH-TPI inh 11, RecA intein inh 0, FBA Mtb inh 0 and Rv3671c inh -8.
`OCC1(CCc2ccccc2)CCN(Cc2cc(Cl)ccc2O)CC1` gave Mtb UGM inh 1, Mtb betalactam 0, GDH-TPI inh -4, RecA intein inh 3, FBA Mtb inh -1 and Rv3671c inh 0.
`O=C(c1c[nH]c(C(=O)C(Cl)(Cl)Cl)c1)c1ccccc1F` gave Mtb UGM inh 2, Mtb betalactam 6, GDH-TPI inh 5, RecA intein inh 60*, FBA Mtb inh 0 and Rv3671c inh 1.
Screening COc1ccc(-c2cc(C(F)(F)F)nc(SCC(=O)N(C)Cc3cn(C)nc3C)n2)cc1OC returned Mtb UGM inh 0, Mtb betalactam 0, GDH-TPI inh 41*, RecA intein inh -6, FBA Mtb inh 13 and Rv3671c inh -2.
Screening O=C(/C=C/[C@H]1O[C@@H](n2ccc(=O)[nH]c2=O)[C@H](O)[C@@H]1O)NCc1cccs1 returned FBA Mtb inh -3.
CCCCN(C)CCNC(=O)c1cc2cc3ccc(OC)cc3nc2o1 was read as Mtb UGM inh -1, Mtb betalactam 6, GDH-TPI inh 24, RecA intein inh -4, FBA Mtb inh active and Rv3671c inh -3.
For O=C(C[n+]1cccc2ccccc21)c1ccc([N+](=O)[O-])cc1 the results were Mtb UGM inh -1, Mtb betalactam -4, GDH-TPI inh 4, RecA intein inh 0, FBA Mtb inh 4 and Rv3671c inh -1.
`O=c1ccc2ccc(O)cc2o1` gave GDH-TPI inh 15 and FBA Mtb inh active.
CC(C)(C#N)NC(=O)C1CCCN1S(=O)(=O)c1ccc2ccccc2c1 (stereo not drawn) was read as Mtb UGM inh -1, Mtb betalactam -2, GDH-TPI inh 9, FBA Mtb inh 1 and Rv3671c inh -7.
For COc1ccc2oc(C(=O)Nc3nc(C)cs3)c(C)c2c1 the results were Mtb UGM inh 1, Mtb betalactam 5, GDH-TPI inh 15, FBA Mtb inh 6 and Rv3671c inh -8.
CC(=O)NC1C(=O)N(CCc2ccccc2)c2ccc(Br)cc21 (stereo not drawn) was read as GDH-TPI inh 4 and FBA Mtb inh 2.
For COc1ccc(NC2CCCN(Cc3cccc4cnccc34)C2)cc1OC (stereo not drawn) the results were Mtb UGM inh -3, Mtb betalactam 6, GDH-TPI inh 20, RecA intein inh 4, FBA Mtb inh 118* and Rv3671c inh -9.
Screening CCOC1(OCC)C(c2ccc(N)cc2)C(C#N)(C#N)C1(OCC)OCC (stereo not drawn) returned Mtb UGM inh -4, Mtb betalactam -6, GDH-TPI inh 14, FBA Mtb inh -1 and Rv3671c inh 0.
Cc1cccc(CNC(=O)c2ccccc2NC(=O)C2=CSCCO2)c1 was read as Mtb UGM inh 4, Mtb betalactam 0, GDH-TPI inh 11, RecA intein inh -9, FBA Mtb inh -1 and Rv3671c inh -15.
`O=C(O)c1cc(N/N=C/C=C/c2ccccc2[N+](=O)[O-])ccc1Cl` gave Mtb UGM inh -3, Mtb betalactam 10, GDH-TPI inh 38*, RecA intein inh -1, FBA Mtb inh -9 and Rv3671c inh 6.
For CCOc1ccccc1NC(=O)c1nc(S(=O)(=O)Cc2cccc(C)c2)ncc1Cl the results were Mtb UGM inh -3, Mtb betalactam -5, GDH-TPI inh 13, RecA intein inh 8, FBA Mtb inh 3 and Rv3671c inh -8.
Screening C=CS(=O)(=O)c1c2cc(OC)ccc2nc2ccc(OC)cc12 returned GDH-TPI inh 9 and FBA Mtb inh 38*.
`CN(C)c1ccc(/C=N/NC(=O)c2cc(-c3ccc4c(c3)OCO4)n[nH]2)cc1` gave Mtb UGM inh 2, GDH-TPI inh 36*, RecA intein inh 4, FBA Mtb inh 3 and Rv3671c inh 4.
CC1CCc2sc(-c3n[nH]c(=S)o3)cc2C1 (stereo not drawn) was read as Mtb UGM inh 6, Mtb betalactam 3, GDH-TPI inh 15, RecA intein inh 4, FBA Mtb inh active and Rv3671c inh 0.
Cc1cc(-c2csc3nc[nH]c(=S)c23)cc(C)c1C was read as Mtb UGM inh 0, Mtb betalactam 82, GDH-TPI inh 40*, RecA intein inh 4, FBA Mtb inh 3 and Rv3671c inh 5.
For CCCCCCSc1ccc(-c2nc3ccc(C)cn3c2NCc2ccccc2)cc1 the results were Mtb UGM inh 0, Mtb betalactam -4, GDH-TPI inh 2, RecA intein inh 0, FBA Mtb inh 17 and Rv3671c inh 0.
For COc1ccc(-c2cc(C(F)(F)F)nc(SCC(N)=O)n2)cc1 the results were Mtb UGM inh 1, Mtb betalactam 1, GDH-TPI inh 14, RecA intein inh 1, FBA Mtb inh 114* and Rv3671c inh -2.
`O=C1CC[C@@H](C(=O)O)N1` gave Mtb UGM inh 3, Mtb betalactam -5, GDH-TPI inh -9, FBA Mtb inh 2 and Rv3671c inh 0.
